Sampled rows, rich in hits. Any-hit rate of the full collection: about 7.6%.
HCV NS3h FP: blocks HCV NS3 helicase binding to DNA; NS3h Cy5-dT15 DNA binding, fluorescence polarization; inhibition, % at 100 µM; 1.6% of 16,000 active;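 active = inhibition above the average over every tested compound plus 3 SD, cut at about 40% in these data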
Cy5 interf NS3h: Cy5 fluorescence interference, HCV helicase counter-screen. Cy5-dT15 DNA with NS3h; actives lie on both sides; signal over control mean, under 1 quenches. fluorescence interference ratio at 100 µM. 6% of 16,000 active. AID 720488;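 active = compound fluorescence over control fluorescence at most 0.8, a quencher, or at least a set upper limit, an enhancer; inactive = ratio between 0.8 and the set upper limit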
Hits are given with their value.

Screening COc1cc(/C=N\O)ccc1Oc1ccc([N+](=O)[O-])cn1 returned HCV NS3h FP inactive and Cy5 interf NS3h inactive.
Screening CC1=NN(c2ccc(S(N)(=O)=O)cc2)C(=O)/C1=C\c1cccc(Br)c1 returned HCV NS3h FP 42 and Cy5 interf NS3h inactive.
Screening COc1ccccc1C(=O)N1CCN(S(C)(=O)=O)CC1 returned HCV NS3h FP inactive and Cy5 interf NS3h inactive.
Screening Cc1ccc(N2C(=O)c3ccccc3NC2c2c(F)c(F)c(F)c(F)c2F)cc1 (stereo not drawn) returned HCV NS3h FP inactive and Cy5 interf NS3h inactive.
Screening COc1ccc(CN2CCN(Cc3ccc(C)cc3)CC2)cc1OC returned HCV NS3h FP inactive and Cy5 interf NS3h inactive.
For CCOc1ccccc1NC(=O)c1ccc(C)c([N+](=O)[O-])c1 the results were HCV NS3h FP inactive and Cy5 interf NS3h 0.75.
For COC(=O)c1ccccc1NC(=O)c1ccc(I)cc1 the results were HCV NS3h FP inactive and Cy5 interf NS3h inactive.
CCCCOC(=O)c1ccc(NC(=O)c2cccc(Cl)c2Cl)cc1 was read as HCV NS3h FP inactive and Cy5 interf NS3h 0.69.
`O=C(Nc1ccc(F)cc1)/C(=C\c1cccs1)NC(=O)c1ccccc1` gave HCV NS3h FP inactive and Cy5 interf NS3h inactive.
Screening Cc1ccc(N(Cc2ccc(C(=O)NCCSc3ccc(Cl)cc3)cc2)S(C)(=O)=O)cc1C returned HCV NS3h FP inactive and Cy5 interf NS3h inactive.
`CCOc1cc(OCC)cc(C(=O)Nc2cccc(C(F)(F)F)c2)c1` gave HCV NS3h FP inactive and Cy5 interf NS3h 0.5.
O=C(NCC1CCCO1)C(=O)Nc1ccc(F)cc1 (stereo not drawn) was read as HCV NS3h FP inactive and Cy5 interf NS3h inactive.
Screening COc1ccc(/C=C/C(=O)N2CCOCC2)cc1Br returned HCV NS3h FP inactive and Cy5 interf NS3h 0.67.
For CC12CC3(C)CC(C)(C1)CC(C(=O)NN)(C2)C3 the results were HCV NS3h FP inactive and Cy5 interf NS3h inactive.
For Cc1c(Br)c(C(F)(F)F)nn1CC(=O)N(C)c1ccccc1 the results were HCV NS3h FP inactive and Cy5 interf NS3h 0.55.
For CCC(=O)Nc1nc(C)c(-c2csc(Nc3cc(C)ccn3)n2)s1 the results were HCV NS3h FP inactive and Cy5 interf NS3h inactive.
Screening COc1cc(/C=N\N2C(=O)CSC2=S)ccc1OCCOc1ccc(C(C)(C)C)cc1 returned HCV NS3h FP inactive and Cy5 interf NS3h inactive.
Screening Cc1cccn2c(=O)c(/C=C3\SC(=S)N(C(C)c4ccccc4)C3=O)c(NCCCn3ccnc3)nc12 (stereo not drawn) returned HCV NS3h FP inactive and Cy5 interf NS3h inactive.
Cc1ccc(/C=C2/SC(=S)NC2=O)s1 was read as HCV NS3h FP inactive and Cy5 interf NS3h 0.79.
`COc1ccc(CN2CCN(CC3CC4C=CC3C4)CC2)cc1Br` (stereo not drawn) gave HCV NS3h FP inactive and Cy5 interf NS3h 0.749.
`COc1ccc(OC)c(C2C3=C(CC(C)(C)CC3=O)OC3=C2C(=O)CC(C)(C)C3)c1` gave HCV NS3h FP inactive and Cy5 interf NS3h inactive.
CCOc1ccc(C(=O)Nc2ccccc2C(=O)O)cc1 was read as HCV NS3h FP inactive and Cy5 interf NS3h inactive.
For Cc1ccc(C(=O)Nc2ccc3oc(-c4ccc(F)cc4Cl)nc3c2)cc1[N+](=O)[O-] the results were HCV NS3h FP inactive and Cy5 interf NS3h 0.74.
C/C(=N/N=C1\NC(=O)C(CC(=O)Nc2ccc(Cl)cc2Cl)S1)c1ccc(Cl)cc1 (stereo not drawn) was read as HCV NS3h FP inactive and Cy5 interf NS3h inactive.
Cc1cc(/C=C2\C(=O)NC(=S)N(c3ccccc3)C2=O)c(C)n1-c1cccnc1 was read as HCV NS3h FP inactive and Cy5 interf NS3h 1.2.
`CCC(C(=O)Nc1ccc(C)cc1)c1ccccc1` (stereo not drawn) gave HCV NS3h FP inactive and Cy5 interf NS3h 1.3.
`CC1=NN(C(=O)c2cccc(Cl)c2)C(O)(c2ccc(Cl)cc2)C1` (stereo not drawn) gave HCV NS3h FP inactive and Cy5 interf NS3h inactive.
Screening C/C(=N/N=C\c1cccc([N+](=O)[O-])c1)C1C(=O)c2ccccc2C1=O returned HCV NS3h FP inactive and Cy5 interf NS3h 0.62.
For COc1ccc(OC)c(NC(=O)CN(c2ccc(OC)cc2OC)S(C)(=O)=O)c1 the results were HCV NS3h FP inactive and Cy5 interf NS3h inactive.
For C=CCOc1ccc(C=C2C(=O)NC(=O)NC2=O)cc1OC the results were HCV NS3h FP inactive and Cy5 interf NS3h inactive.
For CCCCNC(=O)/C(=C/c1ccc(C)o1)NC(=O)c1ccccc1 the results were HCV NS3h FP inactive and Cy5 interf NS3h 0.66.
For COc1ccc(C2CC(O)C(C)C(c3ccc(OC)cc3)N2)cc1 (stereo not drawn) the results were HCV NS3h FP inactive and Cy5 interf NS3h 0.73.
O=C(NCc1ccccc1)c1nn2c(C(F)(F)F)cc(-c3cccs3)nc2c1Cl was read as HCV NS3h FP inactive and Cy5 interf NS3h inactive.
`O=C(NCCO)C(=O)Nc1ccc(F)cc1` gave HCV NS3h FP inactive and Cy5 interf NS3h inactive.
`Cc1cccc(-c2nc3cc(NC(=O)COc4ccccc4[N+](=O)[O-])ccc3o2)c1` gave HCV NS3h FP inactive and Cy5 interf NS3h 0.52.
`O=C(Nc1ccc2oc(-c3cccnc3)nc2c1)c1ccncc1` gave HCV NS3h FP inactive and Cy5 interf NS3h inactive.
O=C(NCCCN1CCOCC1)c1nn2c(c1Br)NC(c1cccs1)CC2C(F)(F)F (stereo not drawn) was read as HCV NS3h FP inactive and Cy5 interf NS3h 0.71.
Screening CC1C(c2ccccc2)NC(c2ccccc2)C(C)C1O (stereo not drawn) returned HCV NS3h FP inactive and Cy5 interf NS3h inactive.
Screening Nc1ccc(C(=O)c2ccc(N)c(N)c2)cc1N returned HCV NS3h FP inactive and Cy5 interf NS3h inactive.
For Cc1ccc(CNC(=O)CN(Cc2ccccc2)S(=O)(=O)c2ccc(C)cc2)cc1 the results were HCV NS3h FP inactive and Cy5 interf NS3h inactive.
For CCOc1cccc2c1NC(C)(C)c1sn(-c3ccc(C)cc3)c(=S)c1-2 the results were HCV NS3h FP inactive and Cy5 interf NS3h inactive.
Cc1cc([N+](=O)[O-])ccc1-c1ccc(/C=C2/C(=O)NC(=S)N(c3ccc(Cl)cc3)C2=O)o1 was read as HCV NS3h FP inactive and Cy5 interf NS3h inactive.
`O=C(NCCc1ccccc1)c1nn2c(c1Br)NC(c1cccs1)CC2C(F)(F)F` (stereo not drawn) gave HCV NS3h FP inactive and Cy5 interf NS3h 0.54.
`COc1ccc(CN2C(=O)NC(=O)/C(=C\C=C\c3ccccc3)C2=O)cc1` gave HCV NS3h FP inactive and Cy5 interf NS3h 1.9.
For Cc1ccc(N2C(=O)C(Cl)=C(N3CCN(c4ccccc4)CC3)C2=O)c(C)c1 the results were HCV NS3h FP inactive and Cy5 interf NS3h inactive.
For O=C(CSc1cc(Cl)ccc1Cl)Nc1cccc(Br)c1 the results were HCV NS3h FP inactive and Cy5 interf NS3h inactive.
`CCOC(=O)c1ccc(-c2ccc(C(=O)Nc3ccc(-c4nc5ccccc5s4)c(O)c3)o2)cc1` gave HCV NS3h FP inactive and Cy5 interf NS3h inactive.
CNC(=O)C(C)NC(=O)C12CC3CC(CC(C3)C1)C2 (stereo not drawn) was read as HCV NS3h FP inactive and Cy5 interf NS3h inactive.
CCOC(=O)C1=C(C)N=c2s/c(=C\c3cc(OC)ccc3OC)c(=O)n2C1c1cccc(OC)c1 (stereo not drawn) was read as HCV NS3h FP inactive and Cy5 interf NS3h inactive.
For Cc1c(Br)c(C(F)(F)F)nn1CC(=O)Nc1cc(C(F)(F)F)ccc1Cl the results were HCV NS3h FP inactive and Cy5 interf NS3h inactive.
COc1c(Cl)cc(C(=O)Nc2ccc3oc(-c4ccccc4)nc3c2)cc1Cl was read as HCV NS3h FP inactive and Cy5 interf NS3h inactive.
Screening CCCCNC(=O)/C(=C\c1ccc(-c2cccc([N+](=O)[O-])c2)o1)NC(=O)c1ccccc1 returned HCV NS3h FP inactive and Cy5 interf NS3h inactive.
`CN(C)c1ccc(NC2=NS(=O)(=O)c3ccccc32)cc1` gave HCV NS3h FP inactive and Cy5 interf NS3h inactive.
